VACV mCherry inh = qHTS for Stage-Specific Inhibitors of Vaccinia Orthopoxvirus: mCherry Reporter Primary qHTS | Potency, µM (series often up to 36.5 µM), most hits filed as inhibitors | AID 720579, 2013 | actives 0.63% (n = 310,000) | Vaccinia virus mCherry reporter infection, fluorescence; calls by dose curve; tested in A549 cells; also: nearly all actives have a fitted effect of over 35% in size
Marburg entry inh = qHTS for inhibitors of binding or entry into cells for Marburg Virus | Potency, µM (top dose mostly 37.8 µM), hits mostly inhibitors | Marburg virus pseudotyped entry inhibition, cell reporter | actives 1.8% (n = 300,000); calls by dose curve; tested in HEK293 cells
HCV inhibitor = qHTS Assay for Inhibitors of Hepatitis C Virus (HCV); Huh7.5.1 HCVcc-Cre infection, luciferase reporter, 44 h; Potency, µM (series often up to 41.8 µM), usual class: inhibitors; actives 3.4% (n = 340,000); AID 651820, 2012; active = well fitted inhibition curve with a large enough effect; inconclusive = small, poorly fitted or top-dose-only effect, or another doubt; inactive = no such curve, though single readings can be large or run the other way
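Reporter virus HCVcc-Cre (~0.5 moi) infects cells exposed to compound; seeding density 1,000 cells/well with 4 h settling beforehand. Luminescence, 15 sec read, taken 44 h post-infection following a 15 min RT substrate incubation.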
LASV entry inh = qHTS for Inhibitors of binding or entry into cells for Lassa Virus; Lassa virus pseudotype entry inhibition, cell reporter; Potency, µM (top dose mostly 37.9 µM), usual class: inhibitors; actives 1.2% (n = 300,000); calls by dose curve; tested in HEK293 cells; also: nearly all actives have a fitted effect of over 50% in size
HCMV antiviral = qHTS Assay for inhibitors of the human cytomegalovirus (HCMV); activity change, negative = inhibition, % at 57.5 µM; actives 4.5% (n = 410,000); HFF cells, HCMV-luciferase reporter, 72 h; hits give low values; in the data active = activity change below about -60%; inconclusive = no clear call, values can overlap the other calls; inactive = above about -39%
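Luciferase read-out from HCMV-luciferase-infected HFFs (MOI 1 PFU/cell) 72 h post infection at 37C; compounds added after 16 h cell attachment; activity normalized between buffer-only basal and Salinomycin (10uM) inhibitor controls.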
VACV Venus inh = qHTS for Stage-Specific Inhibitors of Vaccinia Orthopoxvirus: Venus Reporter Primary qHTS | Vaccinia virus Venus reporter expression, fluorescence | actives 0.46% (n = 330,000) | Potency, µM (highest dose often 36.5 µM), actives largely listed as inhibitors; calls by dose curve; tested in A549 cells; also: nearly all actives have a fitted effect of over 30% in size
Numbers stand for hits; i = inactive; ? = inconclusive; nt = no result given; ! = a repeat was not active; [ ] = another dose, or the depositor's remark. A selection: hits, their analogues and other compounds. The true share with any hit is near 7.8%.

SMILES	VACV mCherry inh	Marburg entry inh	HCV inhibitor	LASV entry inh	HCMV antiviral	VACV Venus inh
COc1cccc(OCc2cc(=O)n3c(-c4ccccc4)csc3n2)c1	?	?	nt	i	i	i
CC(C)C(C)NC(=O)CN1C(=O)NC2(CCCCCC2)C1=O (stereo not drawn)	i	i	i	i	i	i
COc1ccc(NC(=O)c2cc(-c3ccncc3)nc3ccccc23)c(OC)c1	i	5.62µM	?	?	i	i
COc1ccc(Sc2nnc(Cc3ccccc3)c3ccccc23)cc1	i	?	nt	i	-89	i
COCCNC(=S)N(CCc1c(C)[nH]c2ccc(F)cc12)Cc1ccc(C)cc1	i	?	14µM	?	i	i
CC12CCCCCC3=CC(=O)C=C[C@]31OCC2 (stereo partly drawn)	nt	nt	nt	nt	i	nt
COc1ccc(-c2nc(SCC(=O)Nc3c(C)cc(C)cc3C)n[nH]2)cc1	i	nt	nt	?	?	i
CN1CCN(c2ccc(NC(=S)NC(=O)c3cccc4ccccc34)cc2)CC1	nt	nt	11µM	nt	i	nt
O=S(=O)(c1ccc2c(c1)OCCO2)N1CCN(c2ncnc3sccc23)CC1	?	?	1µM	?	-91	i
COc1ccc2c(/C=C/c3cc[n+](C)cc3)c[nH]c2c1	?	i	?	i	-99	i
CCOC(=O)c1ccc(NC(=O)Nc2nncs2)cc1	?	nt	nt	nt	-75	?
Cc1nc2ccc(C(C(F)(F)F)(C(F)(F)F)C(F)(F)F)cc2[nH]1	i	i	?	16µM	i	i
COc1cnc(-c2ccccn2)nc1Oc1ccc(Cl)c2ccccc12	nt	?	?	?	-100	nt
COc1cccc(NC(=O)CSc2ccc(-c3sc(C)nc3C)nn2)c1	?	?	32µM	?	i	i
CC1=CC(C)(C)N2C(=O)C3(NCCc4c3[nH]c3ccccc43)c3cc(C)cc1c32 (stereo not drawn)	?	nt	7.9µM	nt	?	i
O=C(Nc1ccn(Cc2c(F)c(F)cc(F)c2F)n1)c1ccc(COc2ccc(Cl)cc2Cl)o1	nt	?	12.6µM	?	i	nt
CC1(C(=O)NCCc2ccccc2)Cc2c(-c3cccc(C(F)(F)F)c3)ccnc2O1 (stereo not drawn)	?	nt	nt	nt	-62	i
CCN1CCN(Cc2ccc(NC(=O)c3cc(NC(=O)N4CCNC4=O)cc(OC)c3)cc2C(F)(F)F)CC1	i	nt	?	nt	-68!	?
Cc1ccccc1-c1noc(CSc2nnc(Cc3ccccc3)n2-c2ccc(F)cc2)n1	i	?	nt	?	i	i
Cc1cccc(C)c1OCC(O)CNC(C)C (stereo not drawn)	i	i	i	i	i	i
Cc1cccc(N2CCN(CCCNC(=O)c3ccc(NC(=O)C4=CSCCO4)cc3)CC2C)c1 (stereo not drawn)	i	?	11.2µM	?	i	i
COc1ccc2oc(C(=O)Nc3nc4ccc(S(C)(=O)=O)cc4s3)c(C)c2c1	i	i	i	i	-60.1	i
C[C@]12CC[C@@H]3c4ccc(O)cc4CC[C@H]3[C@@H]1CC[C@@H]2OC(=O)CCC(=O)O	i	i	i[8.37 µM]	i	-100	i
O=S(=O)(NCc1ccncc1)c1ccc(Br)s1	i	?	?	i	-61	?
Cc1cccc(C2(c3cccc(C)c3)CC2C(=O)Nc2ccc([N+](=O)[O-])cc2O)c1 (stereo not drawn)	?	13µM	?	?	-104	?
SMILES	VACV mCherry inh	Marburg entry inh	HCV inhibitor	LASV entry inh	HCMV antiviral	VACV Venus inh
O=C(NCc1ccc2c(c1)CCN2C(=O)c1ccc(Cl)cc1)c1cccc(F)c1	i	nt	nt	i	i	i
CCCNc1c(NS(=O)(=O)c2c(F)c(F)c(F)c(F)c2F)c(=O)oc2ccccc12	5.01µM	nt	i	nt	i	?
COCCCNC(=O)C1CCN(c2nnc(-n3cccc3CNc3ccc(C)cc3)s2)CC1	i	i	nt	nt	?	i
CCOC(=O)c1c(NC(=O)CSc2nnc3c(n2)[nH]c2ccccc23)sc2c1CCN(C)C2	i	?	7.1µM	i	i	i
COc1ccc(-c2c(C#N)c(N)nc3c2CCc2ccccc2-3)cc1OC	nt	23µM	11µM	?	i	nt
COc1ccc(N2C(c3ccsc3)=Cc3cc4c(cc3C2c2c[nH]c3ccccc23)OCO4)cc1 (stereo not drawn)	i	nt	nt	nt	-95	i
CCOC(=O)c1c(C)[nH]c(C(=O)N/N=C\c2ccccc2Cl)c1C	?	i	?	?	-99	?
Cc1c(C=O)ccc(N(C)C)c1C	i	nt	nt	nt	nt	i
CC1COCC(C)N1C1=C(Cl)C(=O)c2ccccc2C1=O (stereo not drawn)	i	?	11.2µM	?	i	i
COc1ccc(-c2csc(Nc3ccc(S(N)(=O)=O)cc3)n2)cc1	nt	i	5µM	?	i	nt
O=[N+]([O-])c1ccc(N2CCN(c3ccccc3F)CC2)nc1	i	i	i	i	i	i
CCOc1ccc(CCNC(=O)c2nn(C)c3c2CS(=O)(=O)c2ccccc2-3)cc1OCC	i	?	6.3µM	?	i	i
COc1ccc(Nc2nc(N)c(C(=O)c3ccc(F)cc3)s2)cc1	?	nt	i	nt	i	?
CCCCC(=NCCc1c(C)[nH]c2ccccc12)C1=C(O)CC(c2ccccc2)CC1=O (stereo not drawn)	i	?	?	8.9µM	i	i
COc1cc(NC(=O)c2c3c(nc4ccccc24)CCC3)cc(OC)c1	nt	?	i	i	-102	nt
CS(=O)(=O)c1cccc(C(=O)Nc2ccc(-c3nc4ccccc4[nH]3)cc2)c1	?	?	?	i	-65.1	?
Cc1cc(C)nc(NC(=O)CN2C(=O)c3ccccc3S2(=O)=O)n1	i	i	i	i	i	i
CC[C@H](OC(C)=O)C(C[C@H](C)N(C)C)(c1ccccc1)c1ccccc1	i	nt	?	nt	-86.5	i
CC(C)Cc1nc(SCC(=O)NCC2CCCO2)c2c(=O)n(C)c(=O)n(C)c2n1 (stereo not drawn)	nt	nt	i	nt	-77.7	nt
CCn1nc(C)c(CN2CCC3(CCC(CNC(=O)c4ccccc4)O3)CC2)c1C (stereo not drawn)	i	nt	nt	nt	nt	i
COc1ccccc1S(=O)(=O)c1ccccc1[N+](=O)[O-]	i	i	i	i	i	i
CCCCCn1c(Sc2nc3ccccc3s2)nc2c1c(=O)[nH]c(=O)n2C	10µM	?	8.9µM	?	i	10µM
CCC1CCC(C(=O)NC(C(=O)NCCN(CC(C)C)CC(C)C)C(C)C)CC1 (stereo not drawn)	i	i	nt	i	i	i
CC(C)c1nn2c(=O)cc(COC(=O)c3cccc(NC(=O)COc4ccc(F)cc4)c3)nc2s1	i	nt	nt	i	i	i
O=C(Cn1cc[n+](Cc2ccccc2)c1)c1ccc([N+](=O)[O-])cc1	?	?	?	?	?	i
CC(C)(C)OC(=O)N1CCC(c2c(C(=O)NCCN3CCc4ccccc4C3)cnn2-c2ccc(F)cc2F)CC1	i	nt	nt	?	?	i
COc1ccc(C2/C(=C(/O)c3ccccc3)C(=O)C(=O)N2CCO)cc1 (stereo not drawn)	i	i	i	i	i	i
CCN(CC)S(=O)(=O)c1ccc2c(c1)c(=O)c(C(=O)NCCCN(C)c1ccccc1)cn2C	nt	i	i	i	i	nt

Source: PubChem BioAssay (National Center for Advancing Translational Sciences (NCATS))
